Experimental data as given in PubChem BioAssay AID602365 (National Center for Advancing Translational Sciences (NCATS), 2012).
Inconclusive results are not listed. Calls of active or inactive are those of the source. Calls come from the whole dose curve; as a rule, active = well fitted inhibition curve with a large enough effect; inconclusive = small, poorly fitted or top-dose-only effect; inactive = flat fitted curve, though single readings scatter.

Each compound was assayed against Luciferin 4-monooxygenase (Photinus pyralis) (UniProt P08659) (assay: FLuc inhibitory activity for the follow-up compounds in a biochemical assay with 1mM D-luciferin). Details: purified FLuc, luminescence; series mostly up to 57.5 µM.
Text: NCGC Assay Overview: Firefly (Photinus pyralis) luciferase is one of the most commonly used transcriptional reporters. It is considered one of the more dynamically responsive reporters - that is, responsive to changes in reporter transcription - as it requires no post-translational modifications and is enzymatically active directly after protein synthesis (Wood, 1998). With no endogenous expression in mammalian cells and without the requirement of external excitation, it offers very little background signal, thus generally providing excellent signal to background for most assays. Previous profiling work to determine the prevalence of compounds that affect FLuc enzymatic activity (PubChem AID 411) identified that ~3% of the MLSMR library (then at ~72K) inhibited FLuc. […] Of the compounds identified in this profile that inhibited FLuc, 151 compounds were selected for further analysis, in an effort to better understand their mode of inhibiting FLuc. The assay described here was to determine the activity of the compounds in a FLuc assay that contained a KM concentration of ATP and a high concentration (1mM) of D-luciferin.
NCGC Assay Protocol Summary: Reagents: 50mM Tris acetate, pH 7.5; 10mM Mg acetate; 1mM D-luciferin (Sigma #L9504); 10uM ATP; 0.01% Tween-20; 0.05% BSA; 10nM P. pyralis luciferase (Sigma #L9506) Control compounds used were two known firefly luciferase inhibitors (3-(5-(3-chlorophenyl)-1,2,4-oxadiazol-3-yl)benzoic acid and 5-(2-fluorophenyl)-3-phenyl-1,2,4-oxadiazole), and DMSO. Three microliters containing firefly luciferase substrates in buffer (final concentrations: 50mM Tris acetate, pH 7.5, 10mM Mg acetate, 0.01% Tween-20, 0.05% BSA, 1mM D-luciferin, 10uM ATP) are dispensed into each well of a Greiner white, solid-bottom 1536-well format plate using a flying reagent dispenser (FRD). These assay plates were then treated with 23nL of compound or DMSO using a Kalypsys pin tool, which allows for delivery of a 12-point intraplate titration of each compound to the assay plate (quantitative HTS), with a final compound concentrations ranging from approximately ~60uM to 0.3nM. One microliter of firefly luciferase in […] Tris-acetate buffer was then delivered by FRD to each well for a final enzyme concentration of 10nM. Luciferase activity was then measured using a ViewLux CCD imager (PerkinElmer), with an average exposure time of 2-30 seconds (2X binning, medium/high gain).

Chain of Luciferin 4-monooxygenase (Photinus pyralis) (P08659 whole entry, looked up): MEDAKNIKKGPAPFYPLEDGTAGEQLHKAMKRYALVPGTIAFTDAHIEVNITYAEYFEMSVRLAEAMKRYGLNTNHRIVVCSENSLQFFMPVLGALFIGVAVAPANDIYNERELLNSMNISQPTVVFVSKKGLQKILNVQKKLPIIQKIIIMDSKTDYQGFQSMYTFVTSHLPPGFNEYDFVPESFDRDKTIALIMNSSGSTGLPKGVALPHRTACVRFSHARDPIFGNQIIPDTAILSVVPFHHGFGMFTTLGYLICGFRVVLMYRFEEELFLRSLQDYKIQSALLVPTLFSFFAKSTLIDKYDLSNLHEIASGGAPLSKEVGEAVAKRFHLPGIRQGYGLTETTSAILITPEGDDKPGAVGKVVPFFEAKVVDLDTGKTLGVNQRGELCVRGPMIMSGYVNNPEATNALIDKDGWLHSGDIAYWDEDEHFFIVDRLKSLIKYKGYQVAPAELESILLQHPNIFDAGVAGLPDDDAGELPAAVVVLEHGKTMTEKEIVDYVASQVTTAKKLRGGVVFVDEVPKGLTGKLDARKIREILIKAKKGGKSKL

Row | SMILES | Potency
1 | CN(C)c1cccc(C(=O)Nc2ccc(-c3nc4ccccc4s3)cc2)c1 | 18.3 µM (active)
2 | Cc1ccc(C(=O)Nc2cccc(C(=O)O)c2)cc1S(=O)(=O)N1CCOCC1 | 16.3 µM (active)
3 | Cc1ccc(NS(=O)(=O)c2ccc(Cl)c(C(=O)Nc3cccc(C(=O)O)c3)c2)cc1 | inactive
4 | c1ccc2sc(-c3ccc4c(c3)OCO4)nc2c1 | 1.3 µM (active)
5 | COc1ccccc1C(=O)Nc1ccc(C(=O)O)cc1 | inactive
6 | COc1ccc2nc(NC(=O)CCc3nc(-c4ccccc4F)no3)sc2c1 | inactive
7 | Cc1ccc2nc(-c3ccc(NC(=O)CN4CCN(C(=O)c5ccco5)CC4)cc3)sc2c1 | 14.6 µM (active)
8 | O=C(Nc1ccccc1C(=O)O)c1cc(S(=O)(=O)NCc2ccccc2)ccc1Cl | inactive
9 | COc1ccc(-c2nc3ccccc3s2)cc1O | 0.651 µM (active)
10 | O=C(O)c1ccc(NC(=O)c2cccc(C(=O)Nc3ccc(C(=O)O)cc3)c2)cc1 | inactive
11 | CC(C)(C)NC(=O)c1ccccc1-c1nc2ccccc2s1 | inactive
12 | O=C(O)c1ccc(NC(=O)c2cc(S(=O)(=O)N3CCCCC3)c(Cl)cc2Cl)cc1 | inactive
13 | Nc1ccc(C(=O)Nc2ccccc2C(=O)O)cc1 | 20.6 µM (active)
14 | Cc1c(NC(=O)c2cc(-n3cnnc3)ccc2Cl)cccc1-c1nc2ccccc2s1 | 0.919 µM (active)
15 | CCOc1ccc(C(=O)Nc2cccc(C(=O)O)c2)cc1Cl | 6.51 µM (active)
16 | CC(C)(C)C(=O)Nc1ccc(-c2nc3ccccc3s2)cc1 | 0.0411 µM (active)
17 | Cc1c(C)c2ccc(OCC(=O)Nc3ccccn3)c(C)c2oc1=O | 0.0919 µM (active)
18 | COc1ccc2nc(NC(=O)CCc3ccc(OC)c(OC)c3)sc2c1 | inactive
19 | Cc1ccc2sc(-c3ccc(NC(=O)c4cc(-n5cnnc5)ccc4Cl)cc3)nc2c1 | 18.3 µM (active)
20 | COc1cc(C(=O)Nc2cc(C)c(O)c(-c3nc4ccccc4s3)c2)cc(OC)c1OC | inactive

Row | SMILES | Potency
21 | Cc1ccc(C(=O)Nc2cccc(C(=O)O)c2)cc1S(=O)(=O)N1CCCCC1 | 4.11 µM (active)
22 | O=C(Nc1ccccc1C(=O)O)c1cccc(NC(=O)c2ccco2)c1 | 20.6 µM (active)
23 | CC(C)C(=O)Nc1cccc(C(=O)Nc2ccccc2C(=O)O)c1 | 18.3 µM (active)
24 | COc1ccc(-c2nc3ccccc3s2)cc1NC(=O)c1ccc(F)cc1 | inactive
25 | Oc1ccc(-c2nc3ccccc3s2)c(O)c1 | 16.3 µM (active)
26 | O=C(Nc1ccccc1C(=O)O)c1cccc(NC(=O)c2ccc(Br)o2)c1 | 20.6 µM (active)
27 | COc1ccc2nc(NC(=O)c3ccc(S(=O)(=O)N4CCCC(C)C4)cc3)sc2c1 (stereo not given) | inactive
28 | O=C(Nc1ccccc1C(=O)O)c1cccc(NC(=O)c2ccccc2Cl)c1 | 36.6 µM (active)
29 | COc1ccc2nc(NC(=O)c3cnccn3)sc2c1 | 6.51 µM (active)
30 | Nc1ccc2nc(-c3ccc(O)cc3)sc2c1 | 1.3 µM (active)
31 | COc1ccc2nc(NC(=O)C3CCN(S(=O)(=O)c4cccnc4)CC3)sc2c1 | inactive
32 | CCOc1ccc2nc(NC(=O)c3ccccn3)sc2c1 | 2.06 µM (active)
33 | Cc1ccc(C(=O)Nc2ccc(C(=O)O)cc2)cc1S(=O)(=O)Nc1ccccc1 | inactive
34 | O=C(Nc1ccccc1C(=O)O)c1cc(S(=O)(=O)Nc2cccc(F)c2)ccc1Cl | inactive
35 | NC(=O)Cc1ccc2sc(-c3ccccc3)nc2c1 | 13 µM (active)
36 | O=C(Cc1ccc(Cl)cc1)Nc1cccc(C(=O)Nc2ccccc2C(=O)O)c1 | 36.6 µM (active)
37 | O=C(Nc1ccccc1C(=O)Nc1ccccc1C(=O)O)c1ccccc1 | 20.6 µM (active)
38 | COc1ccc(NS(=O)(=O)c2cccc(C(=O)Nc3ccccc3C(=O)O)c2)cc1 | inactive
39 | O=C(Nc1ccccc1C(=O)O)c1cccc(S(=O)(=O)Nc2ccc(Br)cc2)c1 | inactive
40 | COc1ccc(C(=O)Nc2nc3ccc(OC)cc3s2)cc1 | 5.17 µM (active)
